Among all 38,000 compounds or so, about 1,200 (3.2%) showed an effect of 50% or more. The median lay at about -58%. This excerpt belongs to a sample that is enriched for strong results.
These compounds were tested on Plasmodium falciparum (assay: Calibr Malaria Delayed Death Assay SOP). Conditions: concentration 4.99e-06 (unit not given; other assays of the set use mol/L).
Type: functional, organism-based
Parameters: scale not given: in the data most compounds retested in dose-response had high values

Compound | Percent Effect [%]
CC(=O)N1CCN(C(=O)Cn2ccc3c(Cl)cccc32)CC1 | -40.91
O=C1NCCCC[C@@H]1NC(=O)C1(N2CCCCC2)Cc2ccccc2C1 | -107.8
Cc1ccc2nc(CN3CCCCC3CCN3CCOCC3)cn2c1 (centres undefined) | 7.984
CN1CCN(C[C@H]2CC[C@@H](Cc3ccc4c(c3)OCO4)O2)CC1 | -29.46
CCc1nc(C)c(CC(=O)N2CCC3(CC2)OCCCC3OC)c(=O)[nH]1 (centres undefined) | -118.2
O=S(=O)(C1CC1)N1CCC2(COCc3cnc(NCC4CC4)nc32)C1 (centres undefined) | -35.4
CC(Cn1cccn1)NCc1nc(-c2cccs2)no1 (centres undefined) | -237.8
CC(C)c1ccc(NS(=O)(=O)CC2=NC(=O)n3cccc3C2=O)cc1 | -194.3
COCCNC(=O)NCCc1cccc(OC)c1O | -51.73
COc1ccccc1CCN(C)Cc1nc(N)nc(N(C)C)n1 | 69.03
Cc1cc(C)nc(N2CCCC(C(=O)Nc3n[nH]c(C(C)C)n3)C2)n1 (centres undefined) | -27.75
CCc1ccccc1OCCNCCc1c[nH]cn1 | 69.73
O=C1CCCCCN1CCC(=O)N1CCCC(c2ccn[nH]2)C1 (centres undefined) | -59.24
CCn1cc(CN2CCCC(COc3ccc(F)cc3)C2)cn1 (centres undefined) | 75.3
CNC(=O)COc1ccc(-c2ccccc2)nc1 | -42.95
CC(C)C(=O)N1CCc2c(CN(C)Cc3ccco3)cncc2C1.Cl.Cl | -39.92
Cn1ccnc1CN1CCC2(CC1)CN(Cc1cccnc1)C(=O)CO2.O=C(O)C(F)(F)F.O=C(O)C(F)(F)F | -38.55
CCn1cc(CN2CCN(C(=O)c3cc(C)c(C)s3)CC2)c(C)n1 | -80.19
CCC(O)(CNCc1ncc[nH]1)c1ccc(Br)cc1 (centres undefined) | 65.85
O=C(O)CN1CCC(c2ccccc2)CC1 | -86.8
Cc1nn(C)c(N(C)C)c1CNCC(O)c1ccccc1 (centres undefined) | -52.78
CC1N(c2cnn(C)c2)C(=O)COC12CCN(Cc1ccoc1)CC2 (centres undefined) | -59.84
Cc1cnn(CCNCC(O)c2ccc(F)c(F)c2)c1 (centres undefined) | 43.94
CCNc1ccnc(N2Cc3cnc(CC(C)C)nc3C2)n1 | 74.44
Cc1nccn1CC1CCCN(C(=O)Cc2ccsc2)C1 (centres undefined) | -60.26
CCc1cc(N2C[C@H](C3CC3)[C@@H](N)C2)nc(N2CCCC2)n1 | 69.94
CC(NC1(CNC(=O)OC(C)(C)C)CCOCC1)c1ccccc1 (centres undefined) | -63.28

Compound | Percent Effect [%]
Cc1nn(C)c(Oc2ccccc2)c1CNC1CCOc2ccccc21 (centres undefined) | -79.66
Cc1nc(CN2CCC3(CC2)C(=O)N(C)CCN3C)cs1.O=C(O)C(F)(F)F.O=C(O)C(F)(F)F.O=C(O)C(F)(F)F | -106.3
COc1ccc(NC(=O)CCN2CC=C(c3cnn(C)c3)CC2)c(C)c1 | -34.98
CCOCCN1CCN(CCc2ccc3c(c2)CCO3)CC1 | -44.63
Cc1nn(CC(=O)O)c(C)c1NS(=O)(=O)c1cc2ccccc2s1 | -90.75
Cc1cnn(CC2CCCCN2Cc2ncc(C(C)(C)C)o2)c1 (centres undefined) | 9.696
Cc1cc(C)n(CC2CN(CC3CCCC3)CCO2)n1 (centres undefined) | -35.36
CC(NCc1ccc(OCC(N)=O)cc1)c1ccc2c(c1)CCCC2 (centres undefined) | 72.97
Cc1[nH]c2c(F)cccc2c1CC(=O)NC1CCCCNC1=O (centres undefined) | -28.67
COc1ccc(F)c(F)c1CN1CC(=O)N(c2ccccc2C)CC1C (centres undefined) | 28.54
Cc1cccc(C(C(=O)N2CC(Oc3ccccc3F)C2)N(C)C)c1 (centres undefined) | -1.988
Cc1ccccc1Oc1ncccc1CNC1CCC1 | 31.34
Cc1nc(CCNc2nc(N(C)C)nc3c2CCCC3)cc(=O)[nH]1 | -16.34
CN1C(=O)CC[C@]12CC[C@@H](NC(=O)NCc1cccnc1)CC2.O=C(O)C(F)(F)F | -78.37
CCOc1ccc(Br)cc1S(=O)(=O)N(CC)Cc1ccc(N(C)C)cc1 | -41.17
Cn1cncc1CN1CCC2(CC1)CCN2c1ncccn1 | -81.78
CN(C)c1nc(N)nc(CN2CCC(c3nc4ccccc4o3)CC2)n1 | 8.177
CS(=O)(=O)CCCNC1(c2cccc(F)c2)CC1 | -29.12
O=C(NCCc1nnc2n1CCC2)NC1(c2cccc(F)c2)CC1 | -62.64
CN(C)CC(=O)N1CCc2ncnc(-c3cncnc3)c2CC1.O=C(O)C(F)(F)F | -41.61
COc1ccc(C(NCc2cccc(C#N)c2)C2CC2)cc1 (centres undefined) | 47.49
Cc1nn(C)c(N2CCOCC2)c1CNC(C)c1ccccn1 (centres undefined) | -39.11
CCOc1ncccc1C(=O)N1CCCC1Cn1cc(C)cn1 (centres undefined) | -83.81
Cn1c(CN2CCCC(N3CCCCCC3)C2)cc(=O)n(C)c1=O (centres undefined) | -10.45
COc1ccc(CNC(C)c2ccc(Cl)c(Cl)c2)c(OC)c1OC (centres undefined) | 65.05
Cc1nc(CN2CCC23CCN(Cc2ccoc2)CC3)cs1 | 35.85
FC1(F)CCN(c2ccccc2)CC12CCN(c1ncccn1)C2 (centres undefined) | -152.8
